Here are results for 32 molecules from PubChem BioAssay (NCATS).

Values joined by “and” are separate entries in the source; they are usually repeats but may differ in a detail not shown here. Equal entries are not always repeated. Results filed as inconclusive are left out. A structure can be active in one record and inactive in another. Active and inactive are the calls of the source. Calls follow the shape of the dose curve; as a rule, active = well fitted curve in the direction sought with a large enough effect; inconclusive = small, poorly fitted or top-dose-only effect, or another doubt; inactive = no such curve, though single readings can be large; an effect the other way counts as inactive or inconclusive.
% is scaled to controls: 0 for no effect and ±100 for the full control effect; potency is read from the fitted curve at half-maximal effect.

One assay is described as follows: qHTS Assay for Identifying Gametocytocidal Compounds (AID 743244).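 As to max response: actives lower the fluorescent signal which means gametocytes are killed.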 The note with it: P. falciparum 3D7 stage III-V gametocytes, alamarBlue, 72 h; max response: hits give low values. Summed up:
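Using 20,000 stage III–V 3D7 gametocytes per well, compounds were incubated 72 h under 37 °C/5% CO2. Viability was then assessed by 24 h alamarBlue reduction, measured fluorometrically at 525/598 nm.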
On the technique in general: Quantitative high-throughput screening tests each substance at several concentrations.
Consider `COc1cc(Cc2cnc(N)nc2N)cc(OC)c1OC`, for which the max response is 1.83% (inactive) and 3.42% (inactive). On the same count and under the same terms, next, `Nc1ncn([C@@H]2O[C@H](CO)[C@@H](O)[C@H]2O)c(=O)n1`: -3.69% (inactive) and 12.2% (inactive); `c1ccc2c(c1)CCCC2C1=NCCN1` (stereo not given): -2.52% (inactive) and 13.8% (inactive); `CC(=O)Nc1nnc(S(N)(=O)=O)s1`: 9.9% (inactive) and 9.69% (inactive). Same read-out and setting: then `C[N+](C)(C)CCOC(N)=O`, with 20.5% (inactive) and 14.2% (inactive). Still for that read-out and setting: then `CCc1cccc(N(C)C(N)=Nc2cccc3ccccc23)c1`, with -2.27% (inactive) and 4.9% (inactive); and `Fc1ccc(C(c2ccc(F)cc2)N2CCN(C/C=C/c3ccccc3)CC2)cc1`, with 16.8% (inactive) and 11% (inactive); and `C[C@]12CCC(=O)C=C1CC[C@@H]1[C@@H]2C(=O)C[C@@]2(C)[C@H]1CC[C@]2(O)C(=O)CO`, with -0.251% (inactive) and -12.4% (inactive). Regarding `CC(C)COCC(CN(Cc1ccccc1)c1ccccc1)N1CCCC1` (stereo not given), the Potency was 22.4 µM (active) and the max response was 9.9% (inactive). As to `Cc1ccc(S(=O)(=O)NC(=O)NN2CCCCCC2)cc1`, the max response is -5.27% (inactive) and 9.03% (inactive). Same read-out and setting: next, `Cc1cccc(C)c1NC(=O)C(C)N` (stereo not given): 6.83% (inactive) and 24.8% (inactive); `CC(=O)[C@@]1(O)CC[C@H]2[C@@H]3CCC4=CC(=O)CC[C@]4(C)[C@H]3CC[C@@]21C`: 5.26% (inactive) and 15.8% (inactive); `CCCCOCCOCCOCc1cc2c(cc1CCC)OCO2`: 3.05% (inactive). In the case of `COCC(=O)O[C@]1(CCN(C)CCCc2nc3ccccc3[nH]2)CCc2cc(F)ccc2[C@@H]1C(C)C`, the Potency is 2.64 µM (active) and 1.41 µM (active). Take `O=C(O)CCCCCCCC(=O)O`: the max response is 9% (inactive) and 10.5% (inactive).

Take `NC(=O)N1c2ccccc2C=Cc2ccccc21`: the max response is -9.6% (inactive) and 15.5% (inactive).

Consider `CCCCNC(=O)NS(=O)(=O)c1ccc(C)cc1`, for which the max response is 0.702% (inactive) and 32.7% (inactive). Still for that read-out and setting: next, `CN(C)CC/C=C1\c2ccccc2COc2ccccc21`: 1.05% (inactive) and 7.48% (inactive); `C[C@]12C=CC(=O)C=C1CC[C@H]1[C@@H]3C[C@@H](O)[C@](O)(C(=O)CO)[C@@]3(C)C[C@H](O)[C@@]12F`: 20.4% (inactive) and -3.94% (inactive).

On to `OCCN1CCN(CCCN2c3ccccc3C=Cc3ccccc32)CC1`, for which the Potency was 11.2 µM (active); the max response is -7.06% (inactive) and 7.36% (inactive). On to `CN=C(NC#N)NCCSCc1nc[nH]c1C`, for which the max response is 2.14% (inactive) and 13.4% (inactive).

Consider `Cc1scc2c1N(C(=O)CN1CCN(C)CC1)c1ccccc1NC2=O`, for which the max response is 11.1% (inactive) and 13% (inactive).

In the case of `NC(=Nc1ccccc1)Nc1ccccc1`, the max response was 5.26% (inactive) and -9.95% (inactive). As for `O=C1NCN(c2ccccc2)C12CCN(CCCC(c1ccc(F)cc1)c1ccc(F)cc1)CC2`, the Potency is 10 µM (active). On to `Nc1nc(N)c2nc(-c3ccccc3)c(N)nc2n1`, for which the max response was -2.09% (inactive) and -8.78% (inactive). On the same count and under the same terms, then `O=c1[nH]c(=O)n([C@H]2C[C@H](O)[C@@H](CO)O2)cc1Br`, with 2.92% (inactive) and 14.4% (inactive). Same read-out and setting: next, `CNCCC(Oc1ccccc1OC)c1ccccc1` (stereo not given): 19.3% (inactive). Same read-out and setting: then `COc1ccc(CN(CCN(C)C)c2ccccn2)cc1`, with -1.15% (inactive) and 9.8% (inactive); and `CC(C)(Oc1ccc(CCNC(=O)c2ccc(Cl)cc2)cc1)C(=O)O`, with 5.91% (inactive) and 17.9% (inactive); and `Cc1cc(C)c(/C=C2\C(=O)Nc3ccccc32)[nH]1`, with -7.62% (inactive) and 20.5% (inactive). Consider `CCn1ccnc1CC1COc2ccccc2O1` (stereo not given), for which the max response was 13.9% (inactive) and 11.7% (inactive).

A short description of another assay: qHTS assay for cell viability of HEK293 cells (AID 743288). Also: nearly all actives have a fitted effect of over 50% in size. The note with it: ATP luminescence (CellTiter-Glo), 18 h; max response: hits give low values. Summed up: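 HEK293 parental, 2,000 cells/well; ≥5 h pre-incubation 37 C; pintool compound addition; 18 h, 37 C; CellTiter-Glo 30 min RT; luminescence read.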
Regarding `COc1cc(Cc2cnc(N)nc2N)cc(OC)c1OC`, the max response was -2.08% (inactive). On the same count and under the same terms, next, `CC(=O)Nc1nnc(S(N)(=O)=O)s1`: -6.47% (inactive); `C[C@]12CCC(=O)C=C1CC[C@@H]1[C@@H]2C(=O)C[C@@]2(C)[C@H]1CC[C@]2(O)C(=O)CO`: -1.33% (inactive). Same read-out and setting: next, `Cc1ccc(S(=O)(=O)NC(=O)NN2CCCCCC2)cc1`: -0.908% (inactive); `CC(=O)[C@@]1(O)CC[C@H]2[C@@H]3CCC4=CC(=O)CC[C@]4(C)[C@H]3CC[C@@]21C`: -17.3% (inactive); `CCCCOCCOCCOCc1cc2c(cc1CCC)OCO2`: -11.4% (inactive) and -13.4% (inactive). On the same count and under the same terms, then `O=C(O)CCCCCCCC(=O)O`, with -0.211% (inactive). With `NC(=O)N1c2ccccc2C=Cc2ccccc21`, the max response was -11.6% (inactive) and -13.8% (inactive). Same read-out and setting: next, `CCCCNC(=O)NS(=O)(=O)c1ccc(C)cc1`: 2.43% (inactive) and -13.2% (inactive); `C[C@]12C=CC(=O)C=C1CC[C@H]1[C@@H]3C[C@@H](O)[C@](O)(C(=O)CO)[C@@]3(C)C[C@H](O)[C@@]12F`: -7.12% (inactive). Still for that read-out and setting: then `CN=C(NC#N)NCCSCc1nc[nH]c1C`, with -3.45% (inactive); and `NC(=Nc1ccccc1)Nc1ccccc1`, with -13.7% (inactive) and -2.76% (inactive). Regarding `Nc1nc(N)c2nc(-c3ccccc3)c(N)nc2n1`, the Potency is 31.6 µM (active).

Turning to `COC(=O)[C@H]1[C@H]2C[C@@H]3c4[nH]c5cc(OC)ccc5c4CCN3C[C@H]2C[C@@H](OC(=O)c2cc(OC)c(OC)c(OC)c2)[C@@H]1OC`, the Potency was 39.8 µM (active). As for `O=c1[nH]c(=O)n([C@H]2C[C@H](O)[C@@H](CO)O2)cc1Br`, the max response was -7.4% (inactive). Still for that read-out and setting: next, `COc1ccc(CN(CCN(C)C)c2ccccn2)cc1`: -9.66% (inactive); `CC(C)(Oc1ccc(CCNC(=O)c2ccc(Cl)cc2)cc1)C(=O)O`: -0.154% (inactive).
